Test results taken from PubChem BioAssay.
Active and inactive are the calls of the source. Unless noted, no rule for the calls is given here.

Key:
[1] = resazurin metabolic signal in HepG2 cells – cell-based, resazurin fluorescence, 24 h, PK04 Diversity Set, profiling panel (AID 1172); details: HepG2 viability, higher = more signal; also: test concentration not given here
[2] = budding yeast growth changes without added modifier – OD600, strain BY4716, 24 h, basal condition, primary screen (AID 1173); details: S. cerevisiae BY4716 growth, OD600, 24 h; higher = more signal, called active from +8 up or from −8 down
[3] = viability profiling in MM1S myeloma cells – cell-based, resazurin fluorescence, basal, 24 h, PK04 Diversity Set, profiling panel (AID 1174); details: higher = more signal, called active from +8 up or from −8 down;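 also: MM1S multiple myeloma cell line; test concentration not given here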
[4] = target: Dihydroorotate dehydrogenase (quinone), mitochondrial (Plasmodium falciparum (isolate 3D7)) (UniProt Q08210); test: inhibition of P. falciparum DHODH – biochemical, C-terminal His tag, absorbance 600 nm, primary screen (AID 1175); details: PfDHODH enzyme, DCIP absorbance 600 nm; higher = more signal, called active from +8 up or from −8 down;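 also: recombinant parasite enzyme with a five histidine tag at its C terminus; test concentration not given here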
[5] = inhibition of PAO1 biofilm formation – strain PAO1, LB-PBS medium, absorbance 600 nm, primary screen (AID 1176); also: test concentration not given here; details: P. aeruginosa PAO1 growth/biofilm, A600, 12 h; higher = more signal
[6] = growth modulation of vineyard yeast isolate – strain RM11-1a, OD600, basal, 24 h, primary screen (AID 1177);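 also: cultures grown under basal conditions with no added stressor; test concentration not given here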; details: S. cerevisiae RM11-1a growth, OD600, 24 h; higher = more signal, called active from +8 up or from −8 down
[7] = growth of efflux-deficient E. coli DRC39 – strain DRC39, OD650, 24 h, E. coli filamentation inducers, primary screen (AID 1178);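 also: growth measured as culture turbidity by optical density at 650 nm; test concentration not given here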; details: E. coli DRC39 acrAB, higher = more signal, called active from +8 up or from −8 down
[8] = growth of efflux-deficient E. coli DRC39 – strain DRC39, OD650, 48 h, E. coli filamentation inducers, primary screen (AID 1179);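 also: screen aims at cell division blockers that make cells filament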; details: E. coli DRC39 delta-acrAB growth, higher = more signal, called active from +8 up or from −8 down
[9] = viability profiling in RPMI8226 myeloma cells – cell-based, resazurin fluorescence, basal, 24 h, PK04 Diversity Set, profiling panel (AID 1180); details: higher = more signal;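 also: RPMI8826 multiple myeloma cell line at 5000 cells per well; test concentration not given here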
[10] = target: E3 ubiquitin-protein ligase XIAP (Homo sapiens) (UniProt P98170); test: small molecules binding XIAP protein – biophysical, small-molecule microarray, fluorescence 635 nm, primary screen (AID 1181); details: higher = more signal;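 also: score merges 667 nm emission and signal to noise over triplicate slides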
Sequence of E3 ubiquitin-protein ligase XIAP (Homo sapiens) (P98170 whole entry, looked up): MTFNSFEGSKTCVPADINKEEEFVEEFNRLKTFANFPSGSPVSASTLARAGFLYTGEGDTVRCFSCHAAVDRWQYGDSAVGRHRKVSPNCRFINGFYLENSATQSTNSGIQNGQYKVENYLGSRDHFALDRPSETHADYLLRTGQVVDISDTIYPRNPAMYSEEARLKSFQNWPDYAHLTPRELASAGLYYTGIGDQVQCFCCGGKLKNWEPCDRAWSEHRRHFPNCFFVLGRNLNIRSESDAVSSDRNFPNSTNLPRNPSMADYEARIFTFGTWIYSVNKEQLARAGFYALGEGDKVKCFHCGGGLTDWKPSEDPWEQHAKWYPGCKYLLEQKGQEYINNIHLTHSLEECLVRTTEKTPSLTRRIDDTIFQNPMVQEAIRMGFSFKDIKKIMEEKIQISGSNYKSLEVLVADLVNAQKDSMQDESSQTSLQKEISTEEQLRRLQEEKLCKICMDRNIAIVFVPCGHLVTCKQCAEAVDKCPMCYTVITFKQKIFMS

Sequence of Dihydroorotate dehydrogenase (quinone), mitochondrial (Plasmodium falciparum (isolate 3D7)) (Q08210 whole entry, looked up): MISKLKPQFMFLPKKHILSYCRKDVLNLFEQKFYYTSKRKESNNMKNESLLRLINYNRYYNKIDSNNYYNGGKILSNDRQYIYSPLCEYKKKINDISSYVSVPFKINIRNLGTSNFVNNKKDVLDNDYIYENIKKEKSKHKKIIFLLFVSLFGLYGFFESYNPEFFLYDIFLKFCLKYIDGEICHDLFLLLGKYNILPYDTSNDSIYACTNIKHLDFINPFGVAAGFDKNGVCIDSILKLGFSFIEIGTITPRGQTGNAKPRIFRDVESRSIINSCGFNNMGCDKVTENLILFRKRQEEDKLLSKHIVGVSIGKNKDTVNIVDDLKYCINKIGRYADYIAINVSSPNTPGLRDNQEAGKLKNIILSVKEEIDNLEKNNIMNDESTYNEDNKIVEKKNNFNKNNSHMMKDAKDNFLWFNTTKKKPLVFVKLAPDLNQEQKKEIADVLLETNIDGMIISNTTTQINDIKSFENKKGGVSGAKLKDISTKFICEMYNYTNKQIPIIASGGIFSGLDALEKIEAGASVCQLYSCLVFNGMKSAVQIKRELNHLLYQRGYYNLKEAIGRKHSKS

Row | Structure (SMILES) | z-score [1] | z-score [2] | z-score [3] | composite z-score [4] | z-score [5] | z-score [6] | z-score [7] | z-score [8] | z-score [9] | composite z-score [10]
1 | Cc1ccc(S[C@]2(C(=O)NC(C)C)CC(=O)N(C3CCCCC3)[C@@H]2c2ccc(CO)cc2I)cc1 | 0.748 | 0.27 (inactive) | -0.611 (inactive) | 0.62 (inactive) | 0.462 (inactive) | 1.16 (inactive) | 0.384 (inactive) | -0.138 (inactive) | -2.01 | -0.0559
2 | CN(C)c1ccc(C(O)C2C=CC3C(=O)N(Cc4ccccc4)C(=O)C3N2n2cnnc2)cc1 (stereo not given) | -0.659 | -0.116 (inactive) | -0.253 (inactive) | -0.536 (inactive) | 1.77 (inactive) | -0.794 (inactive) | 0.0571 (inactive) | 0.694 (inactive) | -0.268 | 0.0968
3 | CCCC[C@H]1C[C@@H]1[C@@H]1N(C(C)=O)[C@H](c2cccc(OC)c2)CC12CC2 | 0.527 | -6.41 (inactive) | 1.05 (inactive) | 0.348 (inactive) | -0.499 (inactive) | 0.52 (inactive) | -0.083 (inactive) | -0.791 (inactive) | 1.43 | -0.0416
4 | C[C@@H]1ON(c2ccc(I)cc2)[C@H](c2cccc(NC(=O)OCC3c4ccccc4-c4ccccc43)c2)[C@H]1C(=O)N1C(=O)OC[C@H]1Cc1ccccc1 | 0.742 | -1.04 (inactive) | 0.965 (inactive) | 0.14 (inactive) | 0.13 (inactive) | 0.774 (inactive) | 1.32 (inactive) | 0.818 (inactive) | 1.06 | -0.412
5 | CCCNC(=O)[C@@]1(c2ccc([N+](=O)[O-])cc2)CC(=O)N(C(C)C)[C@@H]1c1ccc(CO)cc1 | 0.0889 | -0.324 (inactive) | -0.96 (inactive) | 0.0058 (inactive) | 0.373 (inactive) | -0.355 (inactive) | 0.388 (inactive) | -0.508 (inactive) | 0.123 | 0.0692
6 | CCOC(=O)C[C@H]1[C@H](OC(=O)Cc2ccc3c(c2)OCO3)[C@@H](NC(=O)c2ccc3ccccc3n2)c2cc(OCCCO)ccc2N1C(=O)Cc1ccc(OC)cc1 | 1.14 | -1.17 (inactive) | -0.175 (inactive) | -1.55 (inactive) | 0.477 (inactive) | -0.925 (inactive) | 1.12 (inactive) | 1.6 (inactive) | 0.29 | -0.232
7 | O=C1C2C=CC(C(O)C3CCCCC3)N(n3cnnc3)C2C(=O)N1Cc1ccccc1 (stereo not given) | -0.308 | 0.161 (inactive) | -0.196 (inactive) | -0.016 (inactive) | 0.561 (inactive) | -0.618 (inactive) | 0.386 (inactive) | 1.01 (inactive) | -0.513 | -0.0535
8 | COC(=O)[C@@]1(Cc2ccccc2)[C@H]2c3cc(C(=O)N(C)C)n(CCSC(=N)N)c3C[C@H]2CN1C(=O)c1ccccc1 | -0.436 | 1.36 (inactive) | -0.399 (inactive) | 0.644 (inactive) | -0.0424 (inactive) | 0.0986 (inactive) | -0.456 (inactive) | -0.295 (inactive) | -0.374 | -0.0592
9 | COC(=O)[C@]1(CCC(=O)OC(C)(C)C)N=C(c2ccc(OCCCO)cc2)O[C@@H]1c1ccccc1N=[N+]=[N-] | -0.223 | 0.887 (inactive) | -2.56 (inactive) | 0.878 (inactive) | 1.31 (inactive) | 2.29 (inactive) | 0.844 (inactive) | 0.182 (inactive) | -2.15 | 0.0037
10 | C=C1C(=O)C=C2CN(C(=O)c3ccccc3)[C@@](Cc3ccc(OC)cc3)(C(=O)OC)[C@@H]12 | -0.187 | 1.33 (inactive) | -1.82 (inactive) | 0.046 (inactive) | 0.964 (inactive) | 0.468 (inactive) | -0.624 (inactive) | -0.841 (inactive) | -4.1 | 0.107
11 | COC(=O)[C@@]1(Cc2ccc(OC)cc2)[C@H]2c3cc(C(=O)N(C)C)[nH]c3C[C@H]2CN1C(=O)c1ccccc1 | -0.576 | 0.304 (inactive) | -0.798 (inactive) | -0.309 (inactive) | -0.471 (inactive) | 0.68 (inactive) | -0.151 (inactive) | 0.192 (inactive) | -0.247 | -0.147
12 | COC(=O)C(CC#Cc1ccc2c(c1)[C@]1(C(=O)N2)[C@H](C(=O)NC[C@H](O)c2ccccc2)[C@H]2C(=O)O[C@H](c3ccccc3)[C@H](c3ccccc3)N2[C@@H]1c1ccccc1OCCO)C(=O)OC | 0.786 | 1.42 (inactive) | -7.38 (inactive) | -7.26 (inactive) | 1.7 (inactive) | 1.6 (inactive) | 0.0386 (inactive) | -0.477 (inactive) | -6.76 | -0.0629
13 | CCCC[C@H]1OB(O)C[C@H]2C1=C(COc1ccccc1)C[C@H]1C(=O)C=CC(=O)[C@H]12 | -0.149 | -5.19 (inactive) | -0.286 (inactive) | -0.973 (inactive) | 0.531 (inactive) | -0.179 (inactive) | 1.78 (inactive) | 0.715 (inactive) | 0.262 | 0.0264
14 | COCCCNC(=O)[C@@]1(CCS(=O)(=O)c2ccccc2)COC(c2ccc(OCCCO)cc2)=N1 | -0.721 | -0.25 (inactive) | -0.849 (inactive) | -0.565 (inactive) | 0.19 (inactive) | -0.19 (inactive) | 0.199 (inactive) | 0.103 (inactive) | -0.508 | 0.218
15 | C=CC[C@@]12N=C(c3ccc(OCCCO)cc3)O[C@@H]1c1ccccc1N(CCC)C2=O | 0.167 | -2.22 (inactive) | -1.19 (inactive) | -0.147 (inactive) | 1.2 (inactive) | 0.829 (inactive) | 0.215 (inactive) | 1.02 (inactive) | -0.473 | -0.132
16 | O=C(NCc1ccccc1)[C@@H]1c2ccccc2C(=O)N(Cc2ccc(OC(F)(F)F)cc2)[C@H]1c1ccc(CO)cc1 | 0.299 | -0.103 (inactive) | 0.61 (inactive) | -0.197 (inactive) | -0.109 (inactive) | -0.486 (inactive) | 0.822 (inactive) | 0.387 (inactive) | 1.5 | 0.371
17 | O=C1O[C@@H](c2ccccc2)[C@@H](c2ccccc2)N2[C@@H](c3ccccc3OCCO)[C@]3(C(=O)Nc4ccc(C#CCCO)cc43)[C@@H](C(=O)NC[C@H](O)c3ccccc3)[C@H]12 | 0.5 | 1.29 (inactive) | 0.253 (inactive) | 0.873 (inactive) | 0.614 (inactive) | 2.96 (inactive) | 0.797 (inactive) | 0.367 (inactive) | -2.7 | -0.0669
18 | N#Cc1ccc(NN2C(C(O)C3CC=CCC3)C=CC3C(=O)N(c4ccccc4)C(=O)C32)cc1 (stereo not given) | -1.3 | 0.0837 (inactive) | -0.609 (inactive) | 0.0758 (inactive) | 1.36 (inactive) | 0.601 (inactive) | 0.0108 (inactive) | 0.123 (inactive) | -0.382 | -0.0848
19 | COC(=O)[C@@]1(Cc2ccc(OC)cc2)[C@H]2c3cc(C(=O)N4CCCC4)n(Cc4ccc(C(F)(F)F)nc4)c3C[C@H]2CN1C(=O)c1ccccc1 | -0.35 | 1.37 (inactive) | -1.07 (inactive) | -0.77 (inactive) | 1.08 (inactive) | -0.809 (inactive) | -0.886 (inactive) | -0.71 (inactive) | -2.32 | -0.02
20 | C=CCC(OC(C)=O)[C@@H]1[C@@H](N(Cc2ccc(-c3cccc(C(F)(F)F)c3)o2)C(=O)c2ccc(-c3ccccc3)cc2)c2cc(OCCCO)ccc2N1C(=O)c1ccc2ccccc2c1 (stereo not given in full) | 0.393 | 0.488 (inactive) | 0.314 (inactive) | -0.0636 (inactive) | -0.452 (inactive) | 1.27 (inactive) | 0.391 (inactive) | 0.412 (inactive) | 0.881 | -0.0889
21 | COc1cc(CO)cc(I)c1O[C@H]1C=C(C(=O)NCCO)C[C@@H](NC2CCCCCC2)[C@@H]1O | 0.371 | -4.02 (inactive) | 0.115 (inactive) | 1.11 (inactive) | -0.896 (inactive) | 0.77 (inactive) | 0.901 (inactive) | 0.12 (inactive) | 0.215 | -0.11
22 | CC(C)OC(=O)CC(=O)CC(O)c1cccc([N+](=O)[O-])c1 (stereo not given) | -0.476 | -3.08 (inactive) | 0.326 (inactive) | -2.1 (inactive) | 1.1 (inactive) | -2.42 (inactive) | 0.704 (inactive) | 2 (inactive) | 0.083 | 0.15
23 | Cc1ccc(C(C)CC(O)C2C=CC3C(=O)N(C)C(=O)C3N2Nc2ccccc2)o1 (stereo not given) | -0.243 | 0.372 (inactive) | -0.855 (inactive) | 0.164 (inactive) | 0.695 (inactive) | 0.051 (inactive) | -1 (inactive) | -0.466 (inactive) | -0.874 | 0.198
24 | O=C(N1CCOCC1)[C@@]1(Cc2ccccc2)COC(c2ccc(OCCCO)cc2)=N1 | -0.395 | -3.37 (inactive) | 0.13 (inactive) | -0.641 (inactive) | 0.565 (inactive) | -0.428 (inactive) | 1.26 (inactive) | 0.284 (inactive) | 1.15 | 0.081
25 | COC(=O)[C@@]1(Cc2ccc(F)cc2)[C@H]2c3cc(C(=O)N4CCCC4)n(CCc4ccccn4)c3C[C@H]2CN1C(=O)c1ccccc1 | -0.386 | 0.842 (inactive) | -0.232 (inactive) | 0.224 (inactive) | 0.647 (inactive) | 0.564 (inactive) | -0.803 (inactive) | -0.588 (inactive) | -0.102 | 0.0853
26 | NC(=O)N1C(=O)C2C(C1=O)C1C=C(CCCO)C2C(c2ccc(CN3CCCC3)cc2)N1Cc1sc2ccccc2c1Cl (stereo not given) | -0.968 | -2.06 (inactive) | -1.29 (inactive) | 0.574 (inactive) | 0.0721 (inactive) | -0.243 (inactive) | -0.291 (inactive) | -0.693 (inactive) | -1.04 | -0.167
